Screening results: PubChem BioAssay, The Scripps Research Institute Molecular Screening Center
MsrA inhibitor: inhibitors of bovine MsrA. inhibition, % at 15.5 µM. purified bovine MsrA, absorbance read-out. actives 0.75% (n = 360,000); in the data active means inhibition above about 4.5%
SMARCA2 activ: activators of SMARCA2 function. activation, % at 9.1 µM. actives 1% (n = 370,000). MG213 cells, MMTV-luciferase reporter, dexamethasone, overnight; in the data active means activation above about 7.8%
proKLK7 act: proKLK7 (human) activation, primary screen | AID 652039 | purified proKLK7, EDANS-DABCYL substrate fluorescence; 100% is mature enzyme control, 0% vehicle | actives 0.9% (n = 370,000) | activation, % at 7 µM | P49862;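 active means activation above the mean of all tested compounds plus 3 SD, computed per campaign excluding outliers beyond control limits, cut at about 13% in these data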
Target sequence (P49862 whole entry, looked up): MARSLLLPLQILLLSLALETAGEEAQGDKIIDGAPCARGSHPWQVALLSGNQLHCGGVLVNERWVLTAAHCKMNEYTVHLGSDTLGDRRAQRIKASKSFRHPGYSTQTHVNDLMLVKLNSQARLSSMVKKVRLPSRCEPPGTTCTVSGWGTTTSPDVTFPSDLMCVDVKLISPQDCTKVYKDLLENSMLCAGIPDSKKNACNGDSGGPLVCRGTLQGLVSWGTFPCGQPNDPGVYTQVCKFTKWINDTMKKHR
MsrA act: activators of bovine methionine sulfoxide reductase A. purified bovine MsrA, absorbance read-out. activation, % at 10.6 µM. actives 0.3% (n = 360,000). AID 602163; in the data active means activation above about 7.5%
KLK7 act conf: confirmation of human kallikrein-7 zymogen activators. shares compounds with proKLK7 act. purified proKLK7, EDANS-DABCYL substrate fluorescence; scaled: vehicle 0, mature enzyme 100. activation, % at 7 µM. actives 68% (n = 3,200);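 active means activation, as change over the incubation, above the mean of all tested compounds plus 3 SD, cut at about 13% in these data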
EDANS interfere: fluorescence interference counter-screen for KLK7 activators. actives 80% (n = 3,200). activation, % at 7 µM. EDANS-DABCYL substrate fluorescence interference, no enzyme, 4 h; solvent 0%, active enzyme control 100%. AID 686952. shares compounds with proKLK7 act;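 active means activation above the all-compound mean plus 3 SD, ignoring values outside control-based bounds, cut at about 4.8% in these data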;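 further: value is the 4 h activation minus the activation read at time zero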
K7 EDANS ctr: counter-screen for kallikrein-7 activators: EDANS-DABCYL interference, dose response. shares compounds with proKLK7 act. EDANS-DABCYL peptide fluorescence interference, no enzyme. EC50, µM. actives 20% (n = 250);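 active means compounds that raise the fluorescence signal in this interference counterscreen, with EC50 at or below 10 µM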;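 further: intact quenched peptide substrate alone read at 355 nm excitation and 520 nm emission; signal is fluorescence gain from T0 to T4 after four hours at room temperature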
Numbers stand for hits; 0 = inactive; - = no result given. Hits are enriched below; roughly 2.8% of the tested compounds scored in any of these assays.

SMILES	MsrA inhibitor	SMARCA2 activ	proKLK7 act	MsrA act	KLK7 act conf	EDANS interfere	others
C=CCOc1c2ccc(C(=O)NCc3ccc(OC)cc3)cc2nn1C	0	0	0	0	-	-
Cc1cc(-c2ccc(C(=O)O)s2)cnc1N	0	0	31	0	61	70
Cc1cc(NS(=O)(=O)c2ccc(NC(=O)Cc3ccc(Cl)c(Cl)c3)cc2)on1	-	0	0	-	-	-
Nc1nc2ccccc2n1/N=C/c1ccc(Br)cc1	0	0	0	0	-	-
CCCCNC(=O)C[C@@H]1C(=O)N(Cc2ccc(OC)cc2)/C2=C/CCCCC[C@@]21C(=O)OCC	-	0	0	-	-	-
C=CCOc1ccc(/C=N/NC(=O)c2c(C)nc3ccc(Cl)cn23)cc1	0	0	23	0	348	333
Clc1ccc(-c2cn3cccnc3n2)cc1Cl	0	0	0	0	-	-
Nc1nc2ccccc2cc1S(=O)(=O)c1ccccc1	0	0	13	0	0	10
CCOc1ccccc1/C=C/c1nc2ccccc2[nH]c1=O	0	0	13	0	0	0
C=CCN(CC=C)Cc1c(O)ccc2c(=O)c(-c3ccccc3)coc12	0	0	37.6	0	25.6	28.6
Cc1cc(O)cc(=O)n1-c1cccc(Br)c1	0	0	0	-	-	-
Cc1cc(=O)[nH]c(N/N=C/c2ccc(Cl)cc2Cl)n1	0	0	0	0	-	-
COc1ccc(-c2c(C)c3cc(O)ccc3oc2=O)cc1OC	0	0	0	0	-	-
CCn1cc(-c2ccnc3cc(C(=O)O)nn23)c(C)n1	0	0	27	0	73	75
O=c1oc2c(CN3CCOCC3)c(O)ccc2c2c1CCC2	0	0	70	0	68	72
CCc1c(C)nc(N)n2c(SCC(=O)Nc3ccccc3OC)nnc12	0	0	0	0	-	-
CCn1nc(C(=O)Nc2nc3ccccc3[nH]2)c2ccccc2c1=O	0	0	0	0	-	-
CCCNC(=O)COC(=O)c1cc2c(=O)n3ccccc3nc2s1	0	0	20.4	0	73.2	85.9
C[C@H](O)[C@@H]1C(=O)N2CCc3c([nH]c4ccccc34)[C@@H]2C[C@@H]1N(C)C(=O)c1ccco1	0	0	51	0	55	60
Nc1c(C(=O)NCCc2ccccc2)sc2nc(N3CCOCC3)c3c(c12)CCCC3	0	0	152	0	0	0
O=C(NCCNC(=O)c1ccc(F)cc1)c1ccc(F)cc1	0	0	0	0	-	-
COc1cc(OC)c(/C=N/NC(=O)c2ccncc2)c(OC)c1	0	0	14	0	0	9.1
C=CCNC(=O)c1cc2cc(Cl)ccc2nc1N	0	0	18	0	16	14
CC(C)C[C@H]1COc2cccc(F)c2S(=O)(=O)N1Cc1cn(Cc2ccc(F)cc2)nn1	-	0	0	-	-	-
COc1cc(/C=N/NC(=O)c2c(C)nc3ccc(Cl)cn23)cc(OC)c1OC	0	0	36	0	19	14	K7 EDANS ctr=0
SMILES	MsrA inhibitor	SMARCA2 activ	proKLK7 act	MsrA act	KLK7 act conf	EDANS interfere	others
Cc1ccc(Nc2ccc3nonc3c2[N+](=O)[O-])cc1	0	0	0	0	-	-
CCc1nc2c(OCC(=O)c3ccc(F)cc3)cccn2c1N(C)C(=O)c1ccc(OC)cc1	0	0	0	0	-	-
CNc1cncc(-c2ccc(F)c(F)c2)n1	0	0	37	0	16	25
O=C(Cc1nc2ccccc2[nH]1)c1ccc(Cl)cc1	0	0	0	0	-	-
O=C1c2ccccc2NC(c2ccc(-c3cccs3)o2)N1O (stereo not given)	0	0	19	0	0	7.4
CCCCn1c(N)c(N(CC(C)C)C(=O)COC(=O)c2ccccc2NCCO)c(=O)[nH]c1=O	0	0	22	0	21	27
OCc1ccc(-c2cncc3nccn23)cc1	0	0	23	0	27	27
COC(=O)CS(=O)(=O)c1cccc2cccnc12	0	0	16	0	13	13
CCCN1CCN(CCCNC(=O)c2cc3c(=O)[nH]c4ccc(C)cc4c3s2)CC1	0	0	21.4	0	0	0
CC(C)CCN(C)C1CCN(C(=O)Nc2ccc(Cl)cc2)CC1	-	0	0	-	-	-
Cc1ccc[n+](-c2[nH]c(=O)sc2/C=N/N=C(\[O-])c2cccnc2)c1	0	0	0	0	-	-
CN1CCN(S(=O)(=O)c2ccc3c4c(cccc24)C(=O)N3)CC1	0	0	66	0	41	49
O=C(N/N=C/c1ccncc1)c1ccc2c(c1)OCO2	0	0	0	0	-	-
Cc1ccc(CC2(c3ccccc3)NC(=O)NC2=O)cc1 (stereo not given)	0	0	0	0	-	-
CN(c1cccc(NC(=O)Nc2cccc(Cl)c2)c1)S(C)(=O)=O	0	0	0	0	-	-
CN(C)CCCNC(=O)c1cccc(-c2ccc3nccn3c2)c1	0	0	0	0	-	-
COC(=O)c1cc(C(c2ccccc2O)C2CCC(C)(C)O2)n2ccccc12 (stereo not given)	-	0	36	-	0	0
CCN(CC)Cc1c(O)ccc2c(C)c(CC(=O)OC)c(=O)oc12	0	0	58	0	65	67
COc1ccc(C2C=C(c3ccccc3)Nc3ncnn32)cc1 (stereo not given)	0	0	52.5	0	71.2	73.9
CS(=O)(=O)c1cccc(C(=O)Nc2ccc(-c3nc4ccccc4[nH]3)cc2)c1	0	0	83.7	0	55.2	63.1
COC(=O)/C(=C\C=C\c1ccccc1)NC(=O)c1ccccc1	0	0	0	0	-	-
c1ccc(COc2ncnc3c2ncn3CCCN2CCN(c3ncccn3)CC2)cc1	0	0	0	0	-	-
COc1ccc(-c2cc(C(=O)N3CCCC3)c3ccccc3n2)cc1OC	0	0	0	0	-	-
CC[C@]12c3[nH]c4cc(-c5ccco5)ccc4c3CCN1C(=O)[C@@H](CC(=O)NCc1ccco1)C[C@@H]2C(=O)N1CCN(C(=O)C2CC2)CC1	0	0	100	0	67	93
CN(C(=O)C(C)(C)C)[C@H]1C[C@H]2c3[nH]c4ccccc4c3CCN2C(=O)[C@H]1CO	0	0	27	0	0	9.6
COc1ccccc1-c1csc(C(O)(c2ccccc2)C(F)(F)F)n1 (stereo not given)	0	0	0	0	-	-
COc1ccc(NC(=O)c2ccco2)cn1	0	0	0	0	-	-
N#Cc1c(/N=C/c2ccc(-c3ccccc3C(=O)O)o2)sc2c1CCCC2	0	0	0	0	-	-
